In the library only some 3.4% were active in any assay of this set; here they are far more common.
TEAD-YAP inh: TEAD-YAP interaction inhibition; HEK-TIYL cells, TEAD-Gal4/YAP UAS-luciferase luminescence; inhibition, % at 9.12 µM; actives 1.4% (n = 640,000); in the data active = inhibition above about 32%
GPR151 ag: human GPR151 activation; PathHunter beta-arrestin GPR151 cells, luminescence; AID 1508602; activation, % at 11.2 µM; actives 1% (n = 650,000); in the data active = activation above about 4.9%
MITF primary: inhibitors of human MITF. O75030. AID 1259374. actives 0.91% (n = 650,000). inhibition, % at 2.6 µM. AlphaScreen MITF homodimerization, bead proximity signal; in the data active = inhibition above about 50%
FBW7 act: activators of human E3 ligase FBW7; normalized activity (activation), % at 26.1 µM; Q969H0; AID 1259310; actives 0.13% (n = 650,000); AlphaScreen FBW7–phospho-cyclin E peptide binding, activator screen; in the data active = normalized activity above about 1.9%;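 also: purified mutant Fbw7 with reduced substrate affinity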
Target sequence (Q969H0 whole entry, looked up): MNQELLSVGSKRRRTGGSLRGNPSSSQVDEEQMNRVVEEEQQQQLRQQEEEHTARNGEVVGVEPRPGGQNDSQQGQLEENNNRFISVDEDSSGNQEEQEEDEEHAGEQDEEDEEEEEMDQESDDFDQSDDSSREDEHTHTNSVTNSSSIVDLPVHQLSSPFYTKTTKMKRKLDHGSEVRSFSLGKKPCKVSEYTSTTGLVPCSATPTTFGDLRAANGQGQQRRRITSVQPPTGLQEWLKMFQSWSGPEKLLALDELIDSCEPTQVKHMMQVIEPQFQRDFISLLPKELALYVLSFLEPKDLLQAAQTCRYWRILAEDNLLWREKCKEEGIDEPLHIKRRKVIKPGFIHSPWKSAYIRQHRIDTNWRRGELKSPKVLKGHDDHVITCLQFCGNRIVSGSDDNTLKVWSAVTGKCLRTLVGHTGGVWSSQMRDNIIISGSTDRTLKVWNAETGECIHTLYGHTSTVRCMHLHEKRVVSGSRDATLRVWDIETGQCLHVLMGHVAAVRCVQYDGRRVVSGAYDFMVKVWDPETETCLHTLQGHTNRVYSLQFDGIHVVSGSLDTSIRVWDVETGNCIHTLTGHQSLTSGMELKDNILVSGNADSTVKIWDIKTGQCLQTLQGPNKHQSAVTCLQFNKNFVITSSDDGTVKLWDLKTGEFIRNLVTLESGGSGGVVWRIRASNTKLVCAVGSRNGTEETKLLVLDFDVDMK
MITF confirm: human MITF inhibition, confirmation; shares compounds with MITF primary; AlphaScreen MITF homodimerization, biotin/His-MITF beads; actives 16% (n = 4,700); inhibition, % at 2.6 µM;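 active = inhibition above a cutoff derived from the DMSO control wells, cut at about 28% in these data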;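 also: inhibitors lower the bead chemiluminescence by keeping MITF from dimerizing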
AlphaScreen DR: counter-screen: compounds optically interfering with AlphaScreen; shares compounds with MITF primary; AlphaScreen optical interference counterscreen, cell-free; IC50, µM; actives 6% (n = 480); call rule not given here
AlphaScreen intf2: optically interferes with AlphaScreen signal; shares compounds with MITF primary; LysRS AlphaScreen counterscreen, signal interference, triplicate; inhibition, % at 2.6 µM; actives 7.6% (n = 4,700); AID 1259376;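 active = inhibition above a cutoff derived from the DMSO control wells, cut at about 30% in these data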
Of the large screens only hits and unclear results are named; the others gave an inactive call (follow-up assays come after a bar, where shown).

CN(CC(=O)NCCC1=CCCCC1)S(=O)(=O)c1ccc2ccccc2c1	none
CCOC(=O)C1=C(C)NC2=C(C(=O)C(C(=O)OCC)C(c3ccccc3OC)C2)C1c1ccc(OCC)cc1 (stereo not given)	none
CCCN1CCC(NCc2ccccc2C(F)(F)F)CC1	MITF primary 55 | MITF confirm inactive | AlphaScreen intf2 inactive
COc1ccc(C(=O)OCC(=O)c2cc(C)n(CC(F)(F)F)c2C)cc1[N+](=O)[O-]	none
CCOC(=O)N1CCN(S(=O)(=O)c2ccc(C(=O)Nc3ccc(-c4nc5ccc(C)cc5s4)cc3)cc2)CC1	MITF primary 53.3 | MITF confirm inactive | AlphaScreen intf2 inactive
CCC(C)C(=O)Nc1ccc(O)cc1C(=O)O (stereo not given)	none
CC(/C=C/c1ccc(N(C)C)cc1)=C\C(=O)O	none
CCCCNC(=O)c1cc(-c2cccc(OC)c2)on1	none
Cc1ccc(-n2c(=O)c(C#N)cc3c(=O)n4ccccc4nc32)cc1[N+](=O)[O-]	none
CN1CCN(CCS(=O)(=O)OCC(F)(F)C(F)F)CC1	MITF primary 77 | MITF confirm inactive | AlphaScreen intf2 inactive
CN1CCN(CC(=O)Nc2nc3ccccc3s2)CC1	MITF primary 51 | MITF confirm inactive | AlphaScreen intf2 inactive
O=C(CCC(=O)N/N=C/c1cccc([N+](=O)[O-])c1)N/N=C/c1cccc([N+](=O)[O-])c1	none
O=C(c1ccco1)N1CCN(Cc2ccccc2[N+](=O)[O-])CC1	MITF primary 75.7 | MITF confirm inactive | AlphaScreen intf2 inactive
CCOC(=O)C1CCCN(C(=O)c2cc(F)c(Cl)cc2F)C1 (stereo not given)	none
COc1ccc(C(=O)NCCc2nnc3ccc(SCC#N)nn23)cc1	none
O=C(COc1ccc(Cl)cc1)NC(=O)NCc1ccco1	none
COc1cc(OC)c(OC)cc1CN1CCN(Cc2ccccc2Cl)CC1	MITF primary 75 | MITF confirm inactive | AlphaScreen intf2 inactive
Cc1cccc(NC(=O)C2CCCN(S(=O)(=O)c3c(C)noc3C)C2)c1C (stereo not given)	none
COC1(OC)N=C(N)C2(C#N)C(c3ccc4c(c3)OCO4)C12C#N (stereo not given)	none
COc1cccc(C(=O)Nn2c(-c3ccc(Br)cc3)nc3ccccc3c2=O)c1	none
CN(CCC#N)C(=O)COC(=O)c1c2c(nc3ccccc13)/C(=C/c1ccco1)CC2	MITF primary 73 | MITF confirm 80 | AlphaScreen DR inactive | AlphaScreen intf2 inactive
Brc1ccc(-c2nnc3sc(CN4CCCCC4)cn23)cc1	MITF primary 67.2 | MITF confirm inactive | AlphaScreen intf2 inactive
Cc1n[nH]c(=S)n1/N=C/c1ccccc1F	MITF primary 70 | MITF confirm inactive | AlphaScreen intf2 inactive
O=C(Cc1cn(-c2ccc(Nc3ccc(N4CCOCC4)cc3)nn2)c2ccccc12)NCc1nc2ccccc2[nH]1	none
CN(CCc1ccccn1)Cc1ccc2c(c1)OCO2	MITF primary 62.7 | MITF confirm inactive | AlphaScreen intf2 inactive
O=C(CSc1ccccc1)Nc1cc(F)cc(F)c1	none
COc1ccc(-c2c(C)oc3cc(OCC(N)=O)ccc3c2=O)cc1OC	MITF primary 61 | MITF confirm inactive | AlphaScreen intf2 inactive
COc1ccc(NS(=O)(=O)c2ccccc2)c(OC)c1	none
Cc1cc(Br)ccc1NCc1ccccn1	MITF primary 67 | MITF confirm inactive | AlphaScreen intf2 inactive
COC(=O)CSc1nnc(-c2cnccn2)n1C	MITF primary 65 | MITF confirm 36 | AlphaScreen DR inactive | AlphaScreen intf2 inactive
Cc1cccc(C)c1OCCOCCNCCN	MITF primary 54.6 | MITF confirm inactive | AlphaScreen intf2 inactive
O=C(C1c2ccccc2Oc2ccccc21)N1CCCC(c2nc(-c3cccnc3)n[nH]2)C1 (stereo not given)	MITF primary 61.6 | MITF confirm inactive | AlphaScreen intf2 inactive
OCCC1CN(Cc2ccccc2C(F)(F)F)CCN1C1CCCC1 (stereo not given)	none
OCCN1CCN(C2CCN(Cc3ccccc3F)CC2)CC1	MITF primary 82.4 | MITF confirm inactive | AlphaScreen intf2 inactive
O=C(CNCCN1CCOCC1)Nc1sc2c(c1C(=O)c1ccccc1)CCCC2	MITF primary 74.5 | MITF confirm inactive | AlphaScreen intf2 inactive
O=C(NCCCS(=O)(=O)N1CCN(c2ccccn2)CC1)c1ccc(F)cc1F	none
O=C(O)CCN(CCC(=O)O)c1nnc(-c2ccccc2)s1	none
COc1ccc(S(=O)(=O)NNc2ccc([N+](=O)[O-])cc2[N+](=O)[O-])cc1	none
COc1ccc(CCNC(=O)c2sc3nc(C)nc(N4CCC(C)CC4)c3c2C)cc1OC	none
c1ccc(-c2nnc(-c3ccccn3)nc2-c2ccccc2)cc1	none
CCC(C)N1C(=O)C2C(C(=O)Nc3cccc(SC)c3)C3C=CC2(O3)C1C(=O)NC1CCCCC1 (stereo not given)	none
c1ccc(Cc2nc(NC3CCN(Cc4ccccc4)CC3)c3c4c(sc3n2)CCCC4)cc1	none
Cc1ccccc1CN1CCC(N2CCN(CCO)CC2)CC1	MITF primary 58.6 | MITF confirm inactive | AlphaScreen intf2 inactive
COc1ccccc1Cc1noc(-c2ccc(I)cc2)n1	none
CCOCCCNCC(=O)Nc1ccccc1N1CCOCC1	MITF primary 51.4 | MITF confirm inactive | AlphaScreen intf2 inactive
O=C(NCCc1ccncc1)c1csc(-n2cccc2)n1	MITF primary 52.0 | MITF confirm inactive | AlphaScreen intf2 inactive
Clc1cc(Br)ccc1OCCCCN1CCNCC1	MITF primary 56 | MITF confirm inactive | AlphaScreen intf2 inactive
O=C(CSc1nc2ccsc2c(=O)n1-c1ccccc1)Nc1ccccc1Cl	none
COC(=O)c1sc(NC(=O)c2cccc([N+](=O)[O-])c2C)c(C(=O)OC)c1C	none
CC(C)N(C(=O)CNCCN1CCOCC1)c1ccccc1	MITF primary 72.5 | MITF confirm inactive | AlphaScreen intf2 inactive
CCOC(=O)CC1C(C(=O)OCC)=[N+]([O-])OC1C(=O)OCC (stereo not given)	MITF primary 64 | MITF confirm inactive | AlphaScreen intf2 inactive
CCC(=O)NC(=S)NNC(=O)c1ccccc1O	MITF primary 63 | MITF confirm inactive | AlphaScreen intf2 69
O=[N+]([O-])c1cccc(CN2CCN(c3ccccn3)CC2)c1	MITF primary 51 | MITF confirm inactive | AlphaScreen intf2 inactive
COCCNCC(=O)Nc1nc(C)cs1	MITF primary 70 | MITF confirm inactive | AlphaScreen intf2 inactive
O=C(COC(=O)c1cc(-c2ccco2)nc2ccccc12)NC1CC1	MITF primary 51 | MITF confirm 40 | AlphaScreen DR inactive | AlphaScreen intf2 inactive
Cc1cccc(C(=O)Nc2ccc(Br)cc2F)c1[N+](=O)[O-]	none
O=C(O)c1cc(-c2ccco2)nc2ccc(Br)cc12	MITF primary 58.0 | MITF confirm inactive | AlphaScreen intf2 inactive
CCN1CCN(CCCOc2cccc(Oc3ccccc3)c2)CC1	MITF primary 69.2 | MITF confirm inactive | AlphaScreen intf2 inactive
CCOc1cc(C(=O)Nc2sccc2C(=O)N2CCOCC2)cc(OCC)c1OCC	none
